According to PubChem BioAssay (EPA / NIEHS):
Values joined by “and” are separate entries in the source; they are usually repeats but may differ in a detail not shown here. Identical values can stand only once. Inconclusive results are not listed. Where a structure was tested more than once in an assay, its records may differ in their call. Active and inactive are the calls of the source. How the source made its calls, unless noted: active means hit-call score of the fitted dose curve at least 0.9, where 1 is the maximum; inactive means score below 0.9.

Key:
[1] = biological target: Retinoic acid receptor RXR-alpha (Homo sapiens) (UniProt P19793); assay: ATG_RXRa_TRANS: Attagene TRANS-FACTORIAL HepG2 Assay for human Retinoid X Receptor alpha (RXRa) (AID 2283012; active means hit-call score of the fitted dose curve at least 0.9, where 1 is the maximum)
Retinoic acid receptor RXR-alpha (Homo sapiens), sequence (P19793 whole entry, looked up, the tested form may be a part): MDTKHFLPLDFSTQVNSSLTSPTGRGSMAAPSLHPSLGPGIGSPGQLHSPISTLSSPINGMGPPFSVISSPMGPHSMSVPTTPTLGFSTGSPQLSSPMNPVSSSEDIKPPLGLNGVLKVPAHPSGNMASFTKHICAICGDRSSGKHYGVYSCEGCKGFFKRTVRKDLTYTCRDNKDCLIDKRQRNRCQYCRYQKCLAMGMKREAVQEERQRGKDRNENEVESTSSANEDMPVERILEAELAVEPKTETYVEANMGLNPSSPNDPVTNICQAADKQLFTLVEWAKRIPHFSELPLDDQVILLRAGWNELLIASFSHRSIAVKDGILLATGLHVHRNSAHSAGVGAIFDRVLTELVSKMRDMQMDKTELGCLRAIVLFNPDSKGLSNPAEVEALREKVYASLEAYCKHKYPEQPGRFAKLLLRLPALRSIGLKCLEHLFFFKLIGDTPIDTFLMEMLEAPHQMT
Method in brief: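 Measures exogenous chimeric NR-GAL4 activity in transfected HepG2 liver cells after 24 h of dosing. Induced reporter mRNA was detected by RT-PCR with capillary electrophoresis, and gain of signal was analysed against DMSO.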

[2] = biological target: human Retinoid X Receptor beta (RXRb), RXRB (gene 6257) (UniProt P28702); assay: ATG_RXRb_TRANS: Attagene TRANS-FACTORIAL HepG2 Assay for human Retinoid X Receptor beta (RXRb) (AID 2283013; active means hit-call score of the fitted dose curve at least 0.9, where 1 is the maximum)
human Retinoid X Receptor beta (RXRb), RXRB (gene 6257), sequence (P28702 whole entry, looked up, the tested form may be a part): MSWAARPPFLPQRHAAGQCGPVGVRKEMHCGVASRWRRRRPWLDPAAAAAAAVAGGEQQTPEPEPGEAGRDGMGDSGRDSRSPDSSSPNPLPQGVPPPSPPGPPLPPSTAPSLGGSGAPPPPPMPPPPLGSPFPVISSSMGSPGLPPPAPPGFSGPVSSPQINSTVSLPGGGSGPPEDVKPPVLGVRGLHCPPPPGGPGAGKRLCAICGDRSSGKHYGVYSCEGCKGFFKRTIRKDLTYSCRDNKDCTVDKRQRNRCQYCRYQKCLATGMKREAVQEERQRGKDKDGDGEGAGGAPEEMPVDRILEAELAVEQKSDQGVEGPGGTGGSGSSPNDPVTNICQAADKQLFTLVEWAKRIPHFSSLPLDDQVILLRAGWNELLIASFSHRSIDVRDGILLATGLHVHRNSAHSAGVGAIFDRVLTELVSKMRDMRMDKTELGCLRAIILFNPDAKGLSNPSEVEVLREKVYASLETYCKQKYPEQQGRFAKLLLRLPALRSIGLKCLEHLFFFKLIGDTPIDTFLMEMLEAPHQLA
Method in brief: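 Chimeric receptor-Gal4 activity was assessed in transiently transfected human HepG2 cells after 24 h exposure. Transcripts from GAL4-UAS reporters were quantified by fluorescent RT-PCR and capillary electrophoresis, with DMSO as negative control and baseline.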

[3] = read-out: E-selectin (Homo sapiens) (UniProt P16581); assay: BSK_3C_Eselectin: BioMAP Diversity Plus: 3C Assay for Eselectin Biomarker Activity (AID 2283015); conditions: primary human endothelial cells (HUVEC); actives raise or lower the signal
Method in brief: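 Endpoint derived by bidirectional fitting against DMSO vehicle; signal is ELISA-detected E-selectin from primary HUVEC at 24 h post-dosing, with parallel SRB staining (0.1% SRB, 560 nm) flagging cytotoxicity.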

[4] = read-out: Interleukin-1 alpha (IL1a), IL1A (gene 3552); assay: BSK_BE3C_IL1a: BioMAP Diversity Plus: BE3C Assay for Interleukin-1 alpha (IL1a) Biomarker Activity (AID 2283016); conditions: primary human bronchial epithelial cells; actives raise or lower the signal
Method in brief: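 Signal from IL-1a ELISA, taken 24 h after chemical dosing of human bronchial epithelial cells, is compared with DMSO as baseline using bidirectional curve fitting.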

[5] = read-out: Monocyte Chemoattractant Protein-1 (MCP1), CCL2 (gene 6347); assay: BSK_4H_MCP1: BioMAP Diversity Plus: 4H Assay for Monocyte Chemoattractant Protein-1 (MCP1) Biomarker Activity (AID 2283018); conditions: primary human endothelial cells (HUVEC); actives raise or lower the signal
Method in brief: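 Endothelial cells from umbilical vein were treated with test chemical, then after 24 h MCP-1 levels were quantified by ELISA; endpoint values came from bidirectional fitting with DMSO as baseline of activity.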

[6] = read-out: Human Leukocyte Antigen - DR isotype (HLADR), HLA-DRA (gene 3122); assay: BSK_3C_HLADR: BioMAP Diversity Plus: 3C Assay for Human Leukocyte Antigen - DR isotype (HLADR) Biomarker Activity (AID 2283019); conditions: primary human endothelial cells (HUVEC); actives raise or lower the signal
Method in brief: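 Compound added to primary HUVEC cultures, 24 h incubation, then HLA-DR determined by ELISA; endpoint derived by bidirectional fitting relative to DMSO negative control.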

[7] = read-out: Interleukin-8 (IL8), CXCL8 (gene 3576); assay: BSK_3C_IL8: BioMAP Diversity Plus: 3C Assay for Interleukin-8 (IL8) Biomarker Activity (AID 2283020); conditions: primary human endothelial cells (HUVEC); actives raise or lower the signal
Method in brief: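 Endothelial primary cells of human umbilical vein origin are dosed with chemical; after 24 h the IL-8 biomarker is measured by ELISA, and concentration–response is fitted in both directions versus DMSO.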

[8] = read-out: Monokine induced gamma interferon (MIG), CXCL9 (gene 4283); assay: BSK_3C_MIG: BioMAP Diversity Plus: 3C Assay for Monokine induced gamma interferon (MIG) Biomarker Activity (AID 2283021); conditions: primary human endothelial cells (HUVEC); actives raise or lower the signal;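 on AC50: MIG protein level measured by immunoassay in the treated endothelial cultures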
Method in brief: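 Endothelial primary cells (human umbilical vein) are dosed with test chemical in the 3C system. MIG levels are measured by ELISA at 24 h and fitted in both directions relative to DMSO.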

[9] = BSK_3C_SRB: Viability Assessment in the BioMAP Diversity Plus: 3C Assay (AID 2283023); conditions: primary human endothelial cells (HUVEC);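 further: fitted both ways against DMSO so a hit may be signal rise or drop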
Method in brief: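 Overt cytotoxicity is gauged in parallel confluent HUVEC cultures by SRB total-protein staining at the time of biomarker measurement, 24 h after dosing. Gain or loss of signal is fitted versus DMSO.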

[10] = read-out: Matrix Metallopeptidase 1 (MMP1), MMP1 (gene 4312); assay: BSK_BE3C_MMP1: BioMAP Diversity Plus: BE3C Assay for Matrix Metallopeptidase 1 (MMP1) Biomarker Activity (AID 2283024); conditions: primary human bronchial epithelial cells; actives raise or lower the signal
Method in brief: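 MMP1 signal, measured by ELISA after a 24 h chemical exposure of human primary bronchial epithelial cells, is analysed with bidirectional fitting using DMSO as negative control.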

[11] = read-out: Pselectin, SELP (gene 6403); assay: BSK_4H_Pselectin: BioMAP Diversity Plus: 4H Assay for Pselectin Biomarker Activity (AID 2283026); conditions: primary human endothelial cells (HUVEC); actives raise or lower the signal
Method in brief: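 Endothelial primary cells (human umbilical vein) are dosed, incubated 24 h, and assayed for surface P-selectin by ELISA; responses in either direction are fitted relative to the DMSO negative control.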

[12] = BSK_4H_SRB: Viability Assessment in the BioMAP Diversity Plus: 4H Assay (AID 2283027); conditions: primary human endothelial cells (HUVEC);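 further: cells exposed to compound for 24 h before staining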;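 on AC50: curves fitted both ways versus DMSO so AC50 may be loss or gain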
Method in brief: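 Cytotoxicity readout: sulforhodamine B (0.1%) staining of total protein after 10% TCA fixation, measured at 560 nm in human umbilical vein endothelium at 24 h. DMSO set the baseline; fitting was bidirectional.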

[13] = BSK_BE3C_SRB: Viability Assessment in the BioMAP Diversity Plus: BE3C Assay (AID 2283028); conditions: primary human bronchial epithelial cells;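 on AC50: fitted both ways so AC50 may mark signal gain or loss versus DMSO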
Method in brief: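 SRB total-protein staining (0.1%, after TCA fixation) of chemically dosed human bronchial epithelial primary cells at 24 h; DMSO serves as the negative control for bidirectional curve fitting.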

[14] = read-out: Thrombomodulin, THBD (gene 7056); assay: BSK_3C_Thrombomodulin: BioMAP Diversity Plus: 3C Assay for Thrombomodulin Biomarker Activity (AID 2283029); conditions: primary human endothelial cells (HUVEC); actives raise or lower the signal
Method in brief: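 Endothelial cells from umbilical vein are dosed with test chemical and incubated 24 h. Thrombomodulin is then quantified by ELISA, with DMSO serving as negative control and activity baseline.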

[15] = biological target: human RAR-related Orphan Receptor gamma (RORg), RORC (gene 6097) (UniProt P51449); assay: ATG_RORg_TRANS: Attagene TRANS-FACTORIAL HepG2 Assay for human RAR-related Orphan Receptor gamma (RORg) (AID 2283011; active means hit-call score of the fitted dose curve at least 0.9, where 1 is the maximum)
human RAR-related Orphan Receptor gamma (RORg), RORC (gene 6097), sequence (P51449 whole entry, looked up, the tested form may be a part): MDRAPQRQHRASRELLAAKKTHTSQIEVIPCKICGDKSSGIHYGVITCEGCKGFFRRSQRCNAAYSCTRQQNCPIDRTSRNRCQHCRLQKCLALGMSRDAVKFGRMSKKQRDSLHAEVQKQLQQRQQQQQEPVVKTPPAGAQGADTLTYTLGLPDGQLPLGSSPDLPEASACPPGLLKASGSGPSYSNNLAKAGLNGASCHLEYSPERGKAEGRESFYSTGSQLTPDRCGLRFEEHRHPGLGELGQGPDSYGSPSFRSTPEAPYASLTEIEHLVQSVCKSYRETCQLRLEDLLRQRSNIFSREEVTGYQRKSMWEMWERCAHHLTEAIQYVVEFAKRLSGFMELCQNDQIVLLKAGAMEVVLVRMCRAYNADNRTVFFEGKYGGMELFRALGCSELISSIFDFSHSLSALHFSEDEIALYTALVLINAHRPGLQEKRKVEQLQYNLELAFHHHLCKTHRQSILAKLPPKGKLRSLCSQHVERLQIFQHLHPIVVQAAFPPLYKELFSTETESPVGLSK
Method in brief: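 Chimeric RORg-Gal4 transactivation in transfected HepG2; 24 h exposure; RT-PCR/capillary electrophoresis readout of reporter mRNA, DMSO baseline.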

[16] = read-out: Monocyte Chemoattractant Protein-1 (MCP1), CCL2 (gene 6347); assay: BSK_3C_MCP1: BioMAP Diversity Plus: 3C Assay for Monocyte Chemoattractant Protein-1 (MCP1) Biomarker Activity (AID 2283017); conditions: primary human endothelial cells (HUVEC); actives raise or lower the signal
Method in brief: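 Using human vascular primary endothelium, researchers measured MCP-1 by ELISA 24 h after treatment, with DMSO serving as negative control for bidirectional fitting.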

[17] = biological target: human Vitamin D Receptor (VDR), VDR (gene 7421) (UniProt P11473); assay: ATG_VDR_TRANS: Attagene TRANS-FACTORIAL HepG2 Assay for human Vitamin D Receptor (VDR) (AID 2283022; active means hit-call score of the fitted dose curve at least 0.9, where 1 is the maximum)
human Vitamin D Receptor (VDR), VDR (gene 7421), sequence (P11473 whole entry, looked up): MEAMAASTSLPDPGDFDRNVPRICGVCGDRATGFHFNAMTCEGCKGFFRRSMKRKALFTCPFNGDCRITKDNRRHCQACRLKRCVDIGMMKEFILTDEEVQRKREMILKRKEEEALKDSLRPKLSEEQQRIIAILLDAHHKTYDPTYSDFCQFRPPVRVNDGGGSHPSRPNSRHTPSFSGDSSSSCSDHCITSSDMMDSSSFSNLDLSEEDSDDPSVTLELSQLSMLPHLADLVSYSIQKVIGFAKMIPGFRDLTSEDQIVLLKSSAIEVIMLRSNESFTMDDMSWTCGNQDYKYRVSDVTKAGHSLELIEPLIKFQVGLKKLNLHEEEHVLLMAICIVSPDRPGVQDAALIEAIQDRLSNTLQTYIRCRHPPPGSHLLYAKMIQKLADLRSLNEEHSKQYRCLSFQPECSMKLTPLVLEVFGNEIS
Method in brief: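 Multiplexed TRANS reporter in HepG2; 24 h treatment; reporter mRNA by RT-PCR plus capillary electrophoresis; upregulation scored relative to DMSO.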

[18] = BSK_3C_Vis: BioMAP Diversity Plus: 3C Assay for Morphology Visualization (AID 2283025); conditions: primary human endothelial cells (HUVEC);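 further: fitted both ways so gain or loss versus DMSO counts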
Method in brief: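 Morphology read by light microscopy serves as a background control for the multiplexed 3C assay in human umbilical vein endothelial cells, taken 24 h after dosing, with DMSO as the negative control and bidirectional curve fitting.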

[19] = biological target: human Thyroid Receptor alpha (THRa1), THRA (gene 7067) (UniProt P10827); assay: ATG_THRa1_TRANS: Attagene TRANS-FACTORIAL HepG2 Assay for human Thyroid Receptor alpha (THRa1) (AID 2283014; active means hit-call score of the fitted dose curve at least 0.9, where 1 is the maximum)
human Thyroid Receptor alpha (THRa1), THRA (gene 7067), sequence (P10827 whole entry, looked up, the tested form may be a part): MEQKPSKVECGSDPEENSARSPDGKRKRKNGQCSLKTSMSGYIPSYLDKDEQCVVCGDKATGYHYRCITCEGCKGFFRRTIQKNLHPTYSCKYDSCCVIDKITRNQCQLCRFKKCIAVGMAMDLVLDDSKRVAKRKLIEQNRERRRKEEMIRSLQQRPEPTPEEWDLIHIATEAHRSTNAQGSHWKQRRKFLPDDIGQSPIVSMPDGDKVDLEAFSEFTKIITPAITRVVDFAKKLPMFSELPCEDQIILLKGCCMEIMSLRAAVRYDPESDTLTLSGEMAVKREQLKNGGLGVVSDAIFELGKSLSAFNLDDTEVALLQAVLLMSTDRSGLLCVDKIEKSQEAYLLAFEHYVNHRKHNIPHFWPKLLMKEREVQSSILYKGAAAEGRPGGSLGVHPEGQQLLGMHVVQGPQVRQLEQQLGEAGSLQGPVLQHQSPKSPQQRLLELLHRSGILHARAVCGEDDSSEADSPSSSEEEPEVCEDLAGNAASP
Method in brief: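 Measured here is mRNA from a GAL4-UAS reporter in transfected HepG2 cells carrying a Gal4-fused receptor, 24 h post-dose. DMSO served as negative control and baseline.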

Measured: AC50

E-selectin (Homo sapiens), sequence (P16581 whole entry, looked up): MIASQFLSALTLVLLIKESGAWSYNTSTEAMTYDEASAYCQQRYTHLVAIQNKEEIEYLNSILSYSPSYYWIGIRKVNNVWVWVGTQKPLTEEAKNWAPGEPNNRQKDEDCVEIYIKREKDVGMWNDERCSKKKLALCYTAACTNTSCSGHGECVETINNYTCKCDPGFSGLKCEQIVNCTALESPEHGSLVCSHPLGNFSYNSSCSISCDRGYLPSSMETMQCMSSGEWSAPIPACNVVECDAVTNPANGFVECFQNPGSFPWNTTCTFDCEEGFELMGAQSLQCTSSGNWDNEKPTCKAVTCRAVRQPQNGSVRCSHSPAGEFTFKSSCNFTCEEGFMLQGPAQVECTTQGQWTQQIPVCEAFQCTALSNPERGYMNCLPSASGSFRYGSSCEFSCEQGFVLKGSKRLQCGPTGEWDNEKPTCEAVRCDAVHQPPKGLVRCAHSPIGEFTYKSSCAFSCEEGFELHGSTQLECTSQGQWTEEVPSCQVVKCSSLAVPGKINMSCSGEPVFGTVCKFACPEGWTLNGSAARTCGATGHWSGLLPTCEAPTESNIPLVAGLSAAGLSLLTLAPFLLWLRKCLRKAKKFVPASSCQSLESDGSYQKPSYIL

O=S(=O)(OCCOC(F)(F)F)C(F)(F)F
not listed: [15] | [16] | [17] | [18] | [19]
inactive: all other assays above

OCC(F)(F)C(F)(F)C(F)(F)C(F)(F)C(F)(F)C(F)F
not listed: [1] | [2] | [16] | [17] | [18] | [19]
inactive: all other assays above

OCCCC(F)(F)C(F)(F)C(F)(F)C(F)(F)C(F)(F)C(F)(F)C(F)(F)F
inactive: [1] | [17] | [11] | [14]
active: [1] 42.3 µM | [3] 23.3 µM and 48.9 µM | [16] 30.8 µM and 44.4 µM | [5] 45.7 µM and 45.1 µM | [6] 44.1 µM and 36.1 µM | [7] 44.9 µM and 47.6 µM | [8] 49.2 µM and 43.7 µM | [9] 32.6 µM and 45.2 µM | [10] 49.7 µM and 48.3 µM | [11] 41.8 µM | [12] 49.4 µM and 48.3 µM | [13] 49.1 µM and 52.5 µM

CS(C)(=O)=O
not listed: [2] | [4] | [13] | [15] | [16] | [17] | [19]
inactive: all other assays above

C#C[C@]1(O)CC[C@H]2[C@@H]3CCc4cc(OC)ccc4[C@H]3CC[C@@]21C
active: [6] 31.2 µM | [7] 3.97 µM | [18] 37.5 µM
not listed: [2] | [4] | [13] | [15] | [16]
inactive: all other assays above

C=C(C)C(=O)OCCC(F)(F)C(F)(F)C(F)(F)C(F)(F)C(F)(C(F)(F)F)C(F)(F)F
not listed: [2] | [4] | [15] | [16] | [17] | [18] | [19]
inactive: all other assays above

O=S(=O)(OCC(F)F)C(F)(F)F
not listed: [2] | [13] | [17] | [18] | [19]
inactive: all other assays above
